Reference: PubChem BioAssay (NCI)
The panel holds about 83,000 compounds, 20% with a hit somewhere; the sample as a whole holds those more often.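 Interpretation: 100, growth as untreated; towards 0, rising growth inhibition; 0, no net growth; 0 to -100, cell death. Compounds scoring below 10 were considered active.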 Values without a mark were called inactive. Activity calls are given as the source filed them.

Columns and labels:
Test in all cases: NCI-60 one-dose screen, 48 h (100 = growth as untreated, 0 = no growth, -100 = all killed)
Conditions in all cases: 10 µM unless noted
[1] = tested on: SR leukemia
[2] = tested on: RPMI-8226 leukemia
[3] = tested on: OVCAR-8 ovarian
[4] = tested on: OVCAR-5 ovarian
[5] = tested on: OVCAR-4 ovarian
[6] = tested on: SK-OV-3 ovarian
[7] = tested on: IGROV1 ovarian
[8] = tested on: OVCAR-3 ovarian
[9] = tested on: HS 578T breast
[10] = tested on: NCI/ADR-RES ovarian

Row | Compound | growth [1] | growth [2] | growth [3] | growth [4] | growth [5] | growth [6] | growth [7] | growth [8] | growth [9] | growth [10]
1 | CC1(C)C(O)NC(Cl)=C(C#N)C1(C#N)C#N (stereo not given) | 119% | 110% | 103% | 83% | 107% | 108% | -10.9% (active) | 229% | 114% | 103%
2 | Cc1ccc(NCc2cn(-c3ccc(C(=O)O)cc3)nc2-c2ccc(C(=O)O)cc2)cc1 | 103% | 109% | 97.8% | 106% | 109% | 102% | 107% | 101% | 101% | 102%
3 | COc1cc(-c2nn(-c3ccc(NC(=O)c4ccc(Cl)c(Cl)c4)cc3)cc2-c2ccncc2)ccc1Cl | 11.3% | 4.1% (active) | 31.4% | 81.8% | 57% | 94.4% | 96.3% | 68.4% | -23.7% (active) | 72.5%
4 | O=C1N/C(=N\c2nnc(-c3ccc(O)cc3)s2)S/C1=C\c1ccccc1O | 99.4% | 101% | 96.8% | 93.7% | 88.2% | 112% | 99.1% | 93.2% | 90.3% | 97.8%
5 | Clc1ccc(N/N=C(\c2ccccc2)c2ccccn2)nc1 | 1.95% (active) | 4.95% (active) | 11.3% | 36.2% | 30.7% | 12.5% | 12.7% | 12.3% | 34.1% | -12.9% (active)
6 | CCCCCCCCCCCC(=O)OC(C)C(=O)Nc1ccccc1 (stereo not given) | 86.1% | 99.8% | 95.4% | 95.2% | 105% | 97.6% | 103% | 102% | 94.3% | 100%
7 | CCCCN(CCCC)CC(O)CN(CC)CC (stereo not given) | 97% | 97.4% | 104% | 95.3% | 97% | 99% | 100% | 113% | 120% | 105%
8 | O=C(CCl)NC1c2ccccc2Oc2ccccc21 | 33.7% | 50.1% | 61.2% | 83.9% | 56.5% | 85.6% | 46.1% | 68.6% | 97.4% | 101%
9 | CCCCCCNC(=O)Oc1ccc(/C(=C(/C)Cc2ccc(OC)cc2)c2ccc(OCCN3CCCCC3)cc2)cc1 | -0.659% (active) | 76.5% | 81.2% | 90.5% | 81% | 88.8% | 95.1% | 93.9% | 80% | 86.3%
10 | O=C(/C=C1\C(=O)N(Cc2ccc([N+](=O)[O-])cc2)c2ccccc21)c1ccc(OCCN2CCCC2)cc1 | -19% (active) | 28.4% | 66% | 77.3% | 64.9% | 102% | 74.9% | 62.7% | 50.1% | 75.6%
11 | COc1nc(OC)nc(-c2cc(C(=O)c3ccc(Br)cc3)n3cc(C)cc(C)c23)n1 | 87% | 76.4% | 54.7% | 102% | 37.6% | 53.9% | 62.4% | 34.5% | 24.1% | 58.7%
12 | Cc1ccc(NC(=O)CCl)cc1Cl | 51.9% | 91% | 92.9% | 108% | 89.2% | 102% | 63.8% | 114% | 93.8% | 107%
13 | O=C(/C=C/c1ccc(Br)cc1)c1ccccc1 | 4.53% (active) | 1.56% (active) | 91.9% | 113% | 96.3% | 111% | 87.3% | 93.3% | 100% | 99.5%
14 | O=C(O)CC1Cc2ccccc2C1C(=O)O (stereo not given) | -8.39% (active) | 110% | 101% | 108% | 113% | 102% | 110% | 102% | 104% | 99.5%
15 | CCOC(=O)c1c(C)oc2ncnc(Nc3ccc(NC(=O)Nc4ccc(CC)cc4)cc3)c12 | 81.6% | 95.1% | 112% | 107% | 105% | 88.2% | 110% | 118% | 97.7% | 97.2%
16 | CC[C@H](Nc1ncnc2nc[nH]c12)c1nc2cccc(NCc3ccc(C(=O)NO)o3)c2c(=O)n1-c1ccccc1 | 76.2% | 94.9% | 99.2% | 98.3% | 97.3% | 110% | 106% | 97.6% | 84.7% | 101%
17 | CC(=O)c1nn(-c2ccc(C)cc2)cc1C(=O)c1cc2c(ccc3ccccc32)oc1=O | 84% | 93.5% | 101% | 102% | 87.3% | 80.4% | 88% | 98.4% | 96.7% | 101%
18 | CC(=O)NCCN | 97% | 105% | 93.4% | 102% | 115% | 116% | 111% | 113% | 103% | 113%
19 | O=C(N/N=C\c1ccc(-c2ccc(Br)cc2)o1)c1cc2oc(-c3cccc(C(F)(F)F)c3)cc2[nH]1 | -3.49% (active) | 98.4% | 103% | 88.4% | 106% | 115% | 130% | 101% | 81.1% | 96%
20 | C/C=C/C/C=C/[C@H](C)C[C@H](O)[C@@H]1C[C@@H]2O[C@H]2/C=C/[C@@H]2OC(C)(C)O[C@H]2/C=C/C[C@H](C)CC(=O)O1 | 18.8% | -5.18% (active) | 15.8% | 68.5% | 23.3% | 88.5% | 25.2% | 21.5% | -18.8% (active) | 7.52% (active)
21 | CCOC(=O)C1=C(C(F)(F)F)NC(=O)NC1CN1C(=O)c2ccccc2C1=O (stereo not given) | 5.85% (active) | 82.6% | 114% | 94.2% | 110% | 121% | 122% | 129% | 111% | 107%
22 | CC(=O)OC1/C=C\CC/C=C\C1 (stereo not given) | 104% | 101% | 98.8% | 97.4% | 107% | 105% | 110% | 115% | 101% | 122%
23 | Cn1c2c(cc(S(=O)(=O)c3ccccc3)c1=O)CCc1c-2cnn1-c1ccc(Cl)cc1 | 52% | 49.3% | -48.4% (active) | 26.2% | -9.94% (active) | 1.98% (active) | 50.6% | 56.4% | -10.1% (active) | 39.3%
24 | Cc1ccc(OCCn2ccc(=O)n(CCOc3ccc(Cl)cc3C(=O)c3cc(C)cc(C)c3)c2=O)cc1 | 19.7% | 34.1% | 70% | 87.2% | 47.3% | 59.8% | 61.4% | 25.1% | 37.2% | 20.1%
25 | O=P(OCCCl)(OCCCl)C(O)c1ccccc1Cl (stereo not given) | 89.3% | 110% | 104% | 107% | 111% | 104% | 98.6% | 96.8% | 106% | 109%
26 | CSc1nc(N)n2nccc2n1 | 111% | 106% | 98.5% | 114% | 103% | 105% | 105% | 106% | 105% | 105%
27 | CC(=O)Nc1ccc(CC#N)cc1Br | 112% | 109% | 110% | 109% | 98.2% | 104% | 110% | 108% | 89.9% | 116%
